# Laboratory results taken from PubChem BioAssay (NCATS).
# Records with an inconclusive call do not appear. Activity calls are given as the source filed them. Calls follow the shape of the dose curve; as a rule, active = well fitted cell-killing curve with a large enough effect; inconclusive = small, poorly fitted or top-dose-only effect; inactive = flat fitted curve, though single readings scatter. Bridge positions count the residues as written; N and C are the ends. Square brackets hold non-standard residues; d marks the D form. Peptide text beside a SMILES is read from it. * marks the point of attachment. ξ: configuration not given here. Octanoyl(6-Me) = CCC(C)CCCCC(=O)*; ξThr(3R) = C[C@@H](O)C(N)C(=O)O; dDab = NCC[C@@H](N)C(=O)O; Dab = NCC[C@H](N)C(=O)O
# Assay: Quantitative highthroughput screen to assess conditional lethalithy of P12 Ichikawa cells grown in RPMI1640 with dialyzed fetal bovine serum (RPMI+ds) (AID 1963880); also: nearly all actives have a fitted effect of over 35% in size
# Details: ATP luminescence, 48 h; Potency: P12-Ichikawa viability; series mostly up to 45.8 µM; viability: at the top concentration
# Excerpt: Assay Provider: Jason Cantor Ph.D.
# Department of Biochemistry
# University of Wisconsin-Madison, Madison, WI, USA
# Chemical screening studies have identified drug sensitivities across hundreds of cancer cell lines but most putative therapeutics fail to translate. Discovery and development of drug candidates in models that more accurately reflect nutrient levels in human blood is a major challenge. Here we performed high-throughput screens in conventional versus Human Plasma-Like Medium (HPLM) to identify compounds that were "missed" when screening using the artificial culture condition. Sets of conditional anticancer compounds spanned phases of clinical development and included non-oncology drugs were assessed. […] We also traced conditional phenotypes for several chemotherapeutics to availability of HPLM-specific metabolites and confirmed others for compounds whose reported targets are encoded by nonessential genes. Our findings establish generalizable strategies for exploiting conditional lethality in HPLM to reveal therapeutic candidates and mechanisms of action in cancer cells.
# Described herein are the results of each viability screens against three cell lines: NOMO1 (an acute myeloid leukemia cell line); P12-Ichikawa (a T-cell acute lymphoblastic leukemia); and SEM (a B-cell ALL). Each assay was screened using 3 different cell culture media: homemade human plasma-Like medium with 10% dialyzed fetal bovine serum (HPLM+ds); RPMI1640 with 10% untreated FBS and 5mM glucose (RPMI+s); and RPMI1640 with 10% dialyzed fetal bovine serum and 5 mM glucose (RPMI+ds).
# PROTOCOL TABLE (as described by Inglese J, Shamu CE and Guy RK. 2007)
# SEQUENCE No. (e.g., 1, 2, 3, etc.); […] (e.g., Cells, Incubation, Reagent, etc.); VALUE and DESCRIPTION.
# 1; Cells; 5 uL; white, solid bottom 1536-well Greiner assay plate.
# 2; Compounds; 23 nL; Kalypsis pin tool (Wako USA) equipped with a 1536-well pin head to transfer to the assay plates.
# 3; Incubation; 48 hours; 37C incubation.
# 4; Reagent; 3 uL; CellTiter Glo (Promega).
# 5; Incubation; 5 min, room temperature
# 6; Detection; Luminescence, Viewlux PerkinElmer.
# NOTES (numbers refer to Sequence numbers above)
# 1. Briefly, 5 ul of cell reagent was dispensed using a Multidrop Combi Dispenser. The NOMO1 and SEM cells were plated at 500 cells/well and the P12-Ichikawa line at 1000 cells/well.
# 2. After seeding the cells, 23 nL of MIPE 4.1 library compounds (in DMSO) were added to each plate using a Kalypsys 1536 Pintool dispenser. Bortezomib at final concentration of […] and DMSO were added to each plate as positive and negative controls respectively. For each screen, MIPE 4.1 compounds were added over an eleven-point concentration range […] in 3-fold dilutions.
# 3. Each plate was covered with a stainless steel gasketed lid to prevent evaporation and incubated for 48 hour at 37C, 95% relative humidity, and 5% CO2.
# 4-5. Three microliter CellTilter-GloTM luminescent substrate mix (Promega) reagent was added to the assay plate and incubated at room temperature for 5 min.
# 6. The luminescence signal was measured using a ViewLux (PerkinElmer) multiplate reader with a 2 second exposure time per plate. Data for each compound were normalized as percent viability such that measurements for DMSO and the empty well controls in each plate were defined as 100% and 0%, respectively.
# Potency is read from the fitted curve at half-maximal effect.
SMILES,Potency,viability
COc1cc2ncn(-c3cc(OCc4ccccc4C(F)(F)F)c(C(N)=O)s3)c2cc1OC,2350 nM (active),–
CON(C)C(=O)N1N=C(c2cc(F)ccc2F)S[C@@]1(CCCN)c1ccccc1,33.1 nM (active),–
COc1ccc2c(c1)CC[C@H]1[C@@H]2CC[C@]2(C)[C@@H](NCCCCCCN3C(=O)C=CC3=O)CC[C@H]12,–,103% (inactive)
C=C(c1ccc(C(=O)O)cc1)c1cc2c(cc1C)C(C)(C)CCC2(C)C,–,92.6% (inactive)
O=C(O)C(=O)Nc1cccc(C2=NN=N[N]2)c1,–,95.7% (inactive)
CC=C(C(=CC)c1ccc(O)cc1)c1ccc(O)cc1,–,97.5% (inactive)
O=C(CCCCCCNC(=O)c1cnc(N(c2ccccc2)c2ccccc2)nc1)NO,5900 nM (active),–
CS(=O)c1ccc(-c2nc(-c3ccc(F)cc3)c(-c3ccncc3)[nH]2)cc1 (stereo not given),8550 nM (active),–
CN(C)C/C=C/C(=O)Nc1ccc(C(=O)Nc2cccc(Nc3ncc(Cl)c(-c4c[nH]c5ccccc45)n3)c2)cc1,331 nM (active),–
Cc1c(NC(=O)c2ccc(C(C)(C)C)cc2)cccc1-c1cn(C)c(=O)c(Nc2ccc(C(=O)N3CCOCC3)cc2)n1,–,95.9% (inactive)
O=S(=O)(NCCNCC=Cc1ccc(Br)cc1)c1cccc2cnccc12,–,92.2% (inactive)
C[C@]12C=CC(=O)C=C1CC[C@@H]1[C@@H]2[C@@H](O)C[C@@]2(C)[C@@H]1CC[C@]2(O)C(=O)CO,7430 nM (active),–
CCCCC(CC)COC(=O)C(C#N)=C(c1ccccc1)c1ccccc1 (stereo not given),–,100% (inactive)
c1ccc2c(Oc3nc(Nc4ccc(N5CCOCC5)cc4)c4ncn(C5CCCCC5)c4n3)cccc2c1,–,91% (inactive)
Cc1ccc2c(c1)C(=O)[C@]1(O)CCN(c3ccccc3)C1=N2,–,104% (inactive)
COC(=O)[C@H](Cc1ccccc1)NC(=O)[C@@H](N)CC(=O)O (H-Asp-Phe-OMe),–,98.9% (inactive)
COc1cc(OC)c(NC(=O)Nc2cc(C)on2)cc1Cl,–,94% (inactive)
O=c1n(CCCN2CCN(c3cccc(Cl)c3)CC2)nc2ccccn12,–,92.7% (inactive)
COc1cc(CNC(=O)CCCCC=CC(C)C)ccc1O,418 nM (active),–
Cn1cc(-c2ccc3nnc(Sc4ccc5ncccc5c4)n3n2)cn1,–,98.8% (inactive)

SMILES,Potency,viability
c1ccc(-c2nn3c(c2-c2ccnc4cc(OCCN5CCOCC5)ccc24)CCC3)nc1,–,88.6% (inactive)
CN(C)c1cccc(-c2c3c(=O)n(-c4ccccc4Cl)[nH]c3cc(=O)n2C)c1,1170 nM (active),–
CN1C(C(=O)Nc2ccccn2)=C(O)c2ccccc2S1(=O)=O,16600 nM (active),–
COC1=C(OC)C(=O)C(CC=C(C)CCC=C(C)CCC=C(C)CCC=C(C)CCC=C(C)CCC=C(C)CCC=C(C)CCC=C(C)CCC=C(C)CCC=C(C)C)=C(C)C1=O,–,99.6% (inactive)
O=c1cc(-c2ccc(O)cc2)oc2cc(O)cc(O)c12,–,97.8% (inactive)
Cc1cc(C=c2sc3nc4ccccc4n3c2=O)c(C)n1-c1ccccc1,–,108% (inactive)
Nc1cccc(S(=O)(=O)N2CCCN(S(=O)(=O)c3ccc4c(c3)OCCO4)CC2)c1,–,99.4% (inactive)
CN1CCCN(C(=O)c2cccc(-c3ccc(C=C4C(=O)Nc5ccc(Cl)cc54)o3)c2)CC1,14800 nM (active),–
CC(C)C(=O)Oc1ccc(CO)cc1[C@H](CCN(C(C)C)C(C)C)c1ccccc1,–,99.4% (inactive)
Nc1ccccc1NC(=O)c1ccc(CNc2nccc(-c3cccnc3)n2)cc1,2350 nM (active),–
O=NN(CCCl)C(=O)NCCCl,–,96.3% (inactive)
C=CC(=O)Nc1cccc(Nc2nc(NC3CCC(N(C)C)CC3)nc3c2ncn3C(C)C)c1 (stereo not given),4180 nM (active),–
O=Nc1c(-c2c(O)[nH]c3cc(Br)ccc23)[nH]c2ccccc12,5900 nM (active),–
NCC(=O)Nc1ccc(-n2nc(C(F)(F)F)cc2-c2ccc3c(ccc4ccccc43)c2)cc1,2960 nM (active),–
CC(=O)NC(C)c1ccc(Oc2ccc(OC(C)C)cc2)cc1 (stereo not given),–,103% (inactive)
CCc1cnn2c(NCc3ccc[n+]([O-])c3)cc(N3CCCC[C@@H]3CCO)nc12,118 nM (active),–
Cc1cccc(Nc2nc(N[C@@H]3CCCC[C@H]3N)ncc2C(N)=O)c1,1870 nM (active),–
OC(CCN1CCCCC1)(c1ccccc1)C1CC2C=CC1C2 (stereo not given),–,102% (inactive)
COc1ccc(-c2nc(N3CCOCC3)c3sc(CN(C)c4ncc(C(=O)NO)cn4)cc3n2)cn1,23.5 nM (active),–
CCC(C)CCCCC(=O)N[C@@H](CCN)C(=O)NC(C(=O)N[C@H](CCN)C(=O)N[C@@H]1CCNC(=O)C([C@@H](C)O)NC(=O)[C@@H](CCN)NC(=O)[C@@H](CCN)NC(=O)[C@@H](CC(C)C)NC(=O)[C@H](Cc2ccccc2)NC(=O)[C@H](CCN)NC1=O)[C@@H](C)O (stereo partly drawn) ({Octanoyl(6-Me)}-[Dab][ξThr(3R)][dDab][dDab][Dab]F[dL][dDab][dDab][ξThr(3R)]; lactam 4-C),–,106% (inactive)
